We go through 90 compounds from PubChem BioAssay AID2314 (National Center for Advancing Translational Sciences (NCATS), 2010).

In all, about 300,000 compounds went through this assay and about 37,000 (12%) were called active. The list comes from a sample in which actives are over-represented; it also holds similar structures and randomly drawn compounds. A number with no mark means an inactive call. Cut-off read from the data, not from the text of the source: active = max response mostly above about 13% (no sharp cut-off); inactive = mostly below about 14%.

The nature of this assay: Cycloheximide Counterscreen for Small Molecule Inhibitors of Shiga Toxin. Note: read at 38.3 µM for the half of the compounds with a filed dose; 0% is about no effect. The conditions noted are these: cell reporter, cycloheximide protein synthesis inhibition counterscreen; stronger effect = higher value.
With `c1ccc(-n2ncc3c(N4CCCC4)ncnc32)cc1`, the max response was 8.89%.

Consider `O=C(CSc1nnc2n1CCCN2)c1ccccc1`, for which the max response is 38.3% (active).

`O=C(Nc1ccc(S(=O)(=O)N2CCc3ccccc3C2)cc1)c1ccccc1`: the max response is -1.47%.

As to `CCN(CC(=O)NCc1ccco1)S(=O)(=O)c1ccc(F)cc1`, the max response is -3.33%.

Turning to `COc1ccccc1C(=O)NCc1nnc(SC(C)C(=O)Nc2nccs2)n1C` (stereo not given), the max response was 2.76%.

In the case of `Cc1cc(=O)[nH]c(S)c1C#N`, the max response is -1.97%.

As for `O=C(COc1ccc(Cl)cc1)Nc1ccc2c(c1)OCO2`, the max response is 15.8% (active).

On to `COc1ccccc1NC(=O)C1CCN(C(=O)c2ccc(C(C)(C)C)cc2)CC1`, for which the max response was -1.21%.

For `Cn1ccc(=NC=C(C#N)C#N)c2ccccc21`, the max response was 1.04%.

`CCc1ccc(Nc2nnc(SCC(=O)c3ccc4c(c3)NC(=O)CO4)s2)cc1`: the max response is 20.5% (active).

As to `CC(C)(C)c1ccc(C(=O)NCc2nnc(SCC(=O)N3CCCc4ccccc43)n2-c2ccccc2)cc1`, the max response is -1.48%.

As to `O=C1CN(C(=O)c2ccccc2F)C(c2ccc(F)cc2)c2cc(F)ccc2N1` (stereo not given), the max response was -4.28%.

Consider `COc1ccc(SCc2noc(C(=O)NCC3CCCO3)c2C(=O)O)cc1` (stereo not given), for which the max response is -3.22%.

For the compound `O=C(Nc1ccc2c(c1)CCC2)c1ccc(Br)s1`, the max response was 72% (active).

Turning to `O=C(NCc1ccccn1)c1cc(-c2ccccc2Cl)on1`, the max response was 38.8% (active).

In the case of `COc1ccc(Nc2nc(N)nc(CSC(=S)N3CCC(C)CC3)n2)cc1`, the max response is 47.2% (active).

Take `Cc1ccc(-c2cc(C(=O)N3CCC4(CC3)OCCO4)no2)cc1`: the max response is 24.4% (active).

`O=C(Nc1ccc(Cl)cc1)c1cccc(OC(=S)N2CCOCC2)c1`: the max response is 21.3%.

Take `C/C(=N\NC(=O)c1ccccc1F)c1ccccn1`: the max response is 31.8% (active).

Consider `C/C(=N/OC(=O)c1ccc(Br)cc1)c1ccc(C)cc1`, for which the max response was 4.97%.

With `Cc1ccc(C(=O)NNc2ncnc3ccccc23)cc1`, the max response was 37.5% (active).

For `Cc1ccc2nc(S(=O)(=O)O)[nH]c2c1`, the max response was -7.91%.

Consider `CCCn1nc(C(=O)N2CCCc3ccccc32)c2ccccc2c1=O`, for which the max response is -1.1%.

As to `Cc1noc(/C=C/c2ccco2)c1S(=O)(=O)N1CCC(C(=O)Nc2ccc(Cl)cn2)CC1`, the max response is 14.7%.

In the case of `O=C(NC(=O)N1CCOCC1)c1ccccc1`, the max response was 4.39%.

In the case of `O=C(Nc1cccc(-c2nnc(-c3ccccc3)o2)c1)C1CCCO1` (stereo not given), the max response is 37.3% (active).

`CCC(Oc1ccccc1C)C(=O)Nc1ccc(S(=O)(=O)Nc2cc(C)on2)cc1` (stereo not given): the max response is -7.98%.

As for `Cc1cc(C)nc(Nc2cc([N+](=O)[O-])ccc2C)n1`, the max response is 7.47%.

Turning to `Cc1ccc(Nc2nc(N3CCOCC3)nc(N3CCOCC3)n2)cc1Cl`, the max response was -3.32%.

For `COc1ccc(-c2nn(-c3ccccc3)cc2/C=N/Nc2ccccn2)cc1OC`, the max response was 14.8% (active).

For the compound `NS(=O)(=O)c1ccc(CCNC(=O)Nc2ccc(Cl)cc2)cc1`, the max response is 11%.

Consider `CC(C)(C)NC(=O)CN(Cc1cccs1)C(=O)CNS(=O)(=O)c1ccccc1`, for which the max response was 15.6% (active).

For the compound `CC1(C)SC2c3ccccc3C(=O)N2[C@@H]1C(=O)NCc1ccco1` (stereo not given in full), the max response is -2.7%.

Consider `NC(=S)Nc1c(Cl)cccc1Cl`, for which the max response was 4.66%.

With `Cc1ccc(C)c(OCc2cc(C(=O)N3CCN(c4cnccn4)CC3)no2)c1`, the max response was 19.7%.

Turning to `CC1CCCCN1CCCNC(=O)Cn1ncc2c([nH]c3ccccc32)c1=O` (stereo not given), the max response was -1.43%.

In the case of `COC(=O)CSc1nc2ccccc2c(=O)n1Cc1ccccc1`, the max response is 12.7%.

In the case of `O=C(Cn1c(=O)sc2ccccc21)Nc1ccc2c(c1)OCCO2`, the max response is -0.826%.

As for `COc1ccccc1C(=O)COC(=O)CNS(=O)(=O)c1ccc(NC(C)=O)cc1`, the max response was 3.07%.

Consider `Cc1c(Cl)cccc1NC(=O)[C@@]1(CC(=O)O)CC(/C=C/c2ccccc2)=NO1`, for which the max response is 9.29%.

On to `CCN(CC)CCN(C(=O)c1ccc(N2C(=O)CCC2=O)cc1)c1nc2cc3c(cc2s1)OCO3`, for which the max response was 14.3%.

Regarding `Cc1cc(/C=C2/SC(=O)N(CC(=O)N3CCCC3)C2=O)c(C)n1C`, the max response is -2.09%.

As for `CCOC(=O)C1CN(S(=O)(=O)c2ccc(F)cc2)C1`, the max response is 1.16%.

As for `O=C(C(=O)N1CCc2ccccc2C1)c1c[nH]c2ccccc12`, the max response is 10.7%.

Consider `O=C(CSc1nnc(-c2ccc(NS(=O)(=O)c3ccccc3)cc2)o1)NCC1CCCO1` (stereo not given), for which the max response is -1.17%.

Regarding `Cn1cc(CNC(=O)c2ccc(OC3CCN(Cc4ccccn4)CC3)cc2)cn1`, the max response was 9.98%.

Take `CSc1ccccc1NC(=O)c1cc(Cl)sc1Cl`: the max response was 2.39%.

As to `CCOc1ccccc1Nc1ccc2nonc2c1[N+](=O)[O-]`, the max response was -3.05%.

Regarding `CC(=O)c1sc(NC(=O)c2ccc(C)cc2)nc1C`, the max response is 54.3% (active).

As for `CC(NC(=O)c1cc(-c2ccccc2)on1)c1ccccc1` (stereo not given), the max response is 3.69%.

In the case of `COc1ccc(CCNC(=O)c2c(C)nn(-c3ccccc3)c2Cl)cc1`, the max response is -2.65%.

Take `N#Cc1cccc(CN2CCC(=O)N([C@H](CO)c3ccccc3)CC2)c1`: the max response was -0.681%.

In the case of `Cc1ccc(S(=O)(=O)/N=C(\CN2CCOCC2)N2CCOCC2)cc1`, the max response was -4.56%.

Regarding `COc1ccc(Cc2nnc(SC)[nH]c2=O)cc1`, the max response is 4.91%.

Consider `Cc1nnc2n1N=C(c1ccc3c(c1)NC(=O)CO3)CS2`, for which the max response was -0.735%.

As for `O=C(O)CC(CC(=O)N1CCOCC1)c1ccccc1` (stereo not given), the max response was -2.32%.

In the case of `CCCCC(=O)N/N=C(\C)CC(=O)Nc1cc(Cl)ccc1OC`, the max response is -1.06%.

Take `Oc1ccc(N2CCN(C(=S)NCc3ccccc3)CC2)cc1`: the max response was -5.44%.

`FC(F)(F)c1nc(-c2ccccc2)ncc1-c1nnnn1-c1ccccc1`: the max response is -1.17%.

For `Cc1cnc(NC(=O)c2ccccn2)s1`, the max response was 26.4% (active).

Regarding `O=C(NCCN1C(=O)S/C(=C\c2cccnc2)C1=O)c1ccc(S(=O)(=O)N2CCCC2)cc1`, the max response was 7.82%.

In the case of `COc1ccc(C(=O)NCc2nnc(SCC(=O)Nc3cccc(OC)c3)o2)cc1`, the max response is -4.63%.

On to `Cc1ccc(C(=O)NC2CC(C)(C)NC(C)(C)C2)c(C)c1`, for which the max response was -4.92%.

As for `COc1cc(OC)cc(C(=O)N[C@H](C(=O)OCC(=O)NC(C)c2ccccc2)C(C)C)c1` (stereo not given in full), the max response is 6.33%.

On to `COc1cccc(CC2(CO)CCN(Cc3cnc(-c4cccc(C)c4)nc3)CC2)c1`, for which the max response was 10.3%.

Consider `COC(=O)c1c(-c2ccc(C)cc2)csc1N`, for which the max response is 9.52%.

Regarding `CCOC(=O)c1cnc(SCC(=O)Nc2cccc(OC)c2)nc1N`, the max response was -6%.

As to `C=C(C)CSc1nc(N)c2c3c(sc2n1)CCC3`, the max response was 18.4% (active).

With `O=C(Nc1ccc(Cl)cc1)C1c2cccc[n+]2CC(=O)N1Cc1ccc2c(c1)OCO2` (stereo not given), the max response is 17.1%.

For the compound `CCCC1CCC(=NNC(=S)NCCc2ccccc2)CC1` (stereo not given), the max response is 13.6%.

`Cc1cccc(N(CC(=O)Nc2ccc(-c3nc4ccc(C)cc4s3)cc2)S(C)(=O)=O)c1`: the max response was 43% (active).

As to `COC(=O)CN1C(=O)C(C)(C)Oc2ccc(C(=O)Nc3cccc(OC)c3)cc21`, the max response was -5.75%.

For `Cc1ccc(NS(=O)(=O)c2ccc(-c3ccc(=O)[nH]n3)o2)c(C)c1`, the max response is -1.58%.

`COc1ccccc1/C=N/N1CCN(Cc2ccccc2Cl)CC1`: the max response is 1.31%.

For the compound `Cn1c(CC2Sc3ccccc3NC2=O)nnc1SCC(=O)c1ccc(Cl)cc1` (stereo not given), the max response is 6.52%.

On to `COc1cccc(NC(=O)c2ccccc2N(Cc2ccccc2)S(C)(=O)=O)c1`, for which the max response was 1.56%.

As for `NC(=O)c1cc(-c2cccnc2)nc2ccc(Br)cc12`, the max response is 0.502%.

For `CCCCN(Cc1ccccc1)C(=O)C1CCN(Cc2sccc2C)CC1`, the max response was -5%.

On to `CS(=O)(=O)N1CCc2nc(-c3ccccc3)sc2C1`, for which the max response is 47.1% (active).

In the case of `COc1ccc(N2CCN(S(=O)(=O)c3ccc4c(c3)N(C(C)=O)CCO4)CC2)cc1`, the max response is 2.5%.

With `C=CCn1c(SCn2nnc3ccccc3c2=O)nnc1-c1ccc(Cl)cc1`, the max response was 8.6%.

For the compound `Nc1ccc(C(=O)Nc2ccccc2N)cc1`, the max response is 5.95%.

Consider `Cc1ccc(SCc2c(C(=O)N/N=C/C3CC=CCC3)nnn2-c2nonc2N)cc1` (stereo not given), for which the max response was -2.54%.

Regarding `COc1ccc(C/C(N)=N/OC(=O)c2ccco2)cc1OC`, the max response is 22.4% (active).

In the case of `O=C(Cc1c(F)cccc1Cl)Nc1ccc(-n2cnnn2)cc1`, the max response was 8.09%.

Take `CN(Cc1ccccc1)c1nc2c(c(=O)[nH]c(=O)n2C)n1CCSc1nc2ccccc2[nH]1`: the max response was 0.491%.

For `CC(C)(C)c1ccc(Cn2nnc3c(=O)[nH]c(C4CCCN(C(=O)c5ccco5)C4)nc32)cc1` (stereo not given), the max response is 4.58%.

Take `C/C(=N\OCC(=O)Nc1ccc(Br)cc1)c1cccs1`: the max response was 7.82%.

On to `COc1cc(C2CC(=O)c3cnc(NC(C)=O)nc3C2)cc(OC)c1OC` (stereo not given), for which the max response was -4.71%.

On to `CC(=O)Oc1ccc(C)cc1N1C(=O)c2ccc(C(=O)O)cc2C1=O`, for which the max response is 6.31%.
